Hits are enriched below; roughly 5.5% of the tested compounds scored in any of these assays.
Giardia kill – Giardia lamblia killing; 340,000 tested, 0.15% active; Giardia lamblia trophozoite viability; activity change, % at 7.66 µM, hits read low; in the data active means activity change below about -80%; inconclusive means between about -30% and that limit;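 further: parasites exposed to compound for two days anaerobically before the ATP read; on the % scale 0 is the no-effect control and ±100 the full control effect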
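Media and compound were dispensed first, then trophozoites at 100 cells/well; plates sat 48 hrs at 37 deg C without oxygen before ATP luminescence reagent was added and read after 15-30 min at room temperature.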
Sfp inh – blocks B. subtilis Sfp PPTase activity. 310,000 tested, 3.5% active. Biochemical Sfp PPTase activity, qHTS. Q9F4F7. AID 1490. Potency, µM, for the others: largest response in the series, negative = inhibition, actives largely listed as inhibitors; active means well fitted curve in the direction sought with a large enough effect; inconclusive means small, poorly fitted or top-dose-only effect, or another doubt; inactive means no such curve, though single readings can be large; an effect the other way counts as inactive or inconclusive;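 further: the enzyme is Sfp with the accession as filed and its product quenches rhodamine fluorescence; potency means the concentration at half of the fitted maximal effect; 0% = enzyme reaction without inhibitor and -100% = no enzyme wells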
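Reaction rates are the 30-min fluorescence difference (ex 525, em 598 nm) in wells containing 15 nM Sfp, 5 uM rhodamine-CoA and 12.5 uM BHQ-2-YbbR at pH 7.6 with 10 mM MgCl2.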
ELG1 repair inh – ELG1-dependent DNA repair inhibition. HEK293T ELG1-luciferase reporter, luminescence, 16 h; DNA damage induced by 5-fluorouridine. Potency, µM (highest dose often 46.1 µM), inactives show at the top dose activity change, negative = inhibition, hits mostly inhibitors. 330,000 tested, 2.3% active; active means well fitted curve in the direction sought with a large enough effect; inconclusive means small, poorly fitted or top-dose-only effect, or another doubt; inactive means no such curve, though single readings can be large; an effect the other way counts as inactive or inconclusive; further: potency means the concentration at half of the fitted maximal effect; on the % scale 0 is the no-effect control and ±100 the full control effect; nearly all actives have a fitted effect of over 55% in size
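5-Fluorouridine DNA damage + compound/DMSO, 2,000 cells/well, 16 h, 37 °C/5% CO2. ONE-Glo, 30 min RT, luminescence. Readout = decrease in reporter signal.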
FBPA coupling cs – inhibits coupling enzyme system, counter-screen for aldolase hits; coupling enzyme system counterscreen, AmpLite Red fluorescence; activity change, negative = inhibition, % at 58.2 µM, hits read low; 290,000 tested, 0.67% active; AID 2472; in the data active means activity change below about -30%; further: on the % scale 0 is the no-effect control and ±100 the full control effect
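Counterscreen lacking aldolase: glyceraldehyde-3-phosphate coupling-enzyme reagent preincubated 10 min at RT with compound (at 57.5 uM final), then substrate/coupling system with AmpLite Red added; fluorescence read at 525/598 nm after 20 min RT.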
Sfp PPTase conf – Sfp phosphopantetheinyl transferase inhibition, confirmation | Potency, µM (top dose mostly 114 µM), for inactives: at the top dose activity change, negative = inhibition, hits mostly inhibitors | AID 2701 | Sfp PPTase enzymatic assay, qHTS titration | shares compounds with Sfp inh | 380 tested, 79% active; active means well fitted curve in the direction sought with a large enough effect; inconclusive means small, poorly fitted or top-dose-only effect, or another doubt; inactive means no such curve, though single readings can be large; an effect the other way counts as inactive or inconclusive;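 further: potency means the concentration at half of the fitted maximal effect; plate controls were uninhibited Sfp reaction for no effect and no enzyme control for full effect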
Sfp PPTase gel – Inhibits B. subtilis Sfp phosphopantetheinylation. Potency, µM, most hits filed as inhibitors. 210 tested, 20% active. purified Sfp, gel-based phosphopantetheinylation read-out. shares compounds with Sfp inh;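 active means potency below 100 µM; inconclusive means dose-dependent response but potency above 100 µM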;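 further: band intensities scaled against SCH202676 control wells before curve fitting; potency is an IC50 for inhibitors of Sfp transfer activity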
Casp1 catalase – caspase-1 inhibition with catalase present; shares compounds with FBPA coupling cs; caspase-1 Ac-WEHD-AFC fluorescence rate, catalase buffer; Potency, µM (doses to about 57.5 µM), for the others: at the highest dose activity change, negative = inhibition, actives largely listed as inhibitors; 30 tested, under 10 active; AID 888
Casp1 confirm – blocks human caspase-1 activity in concentration-response. shares compounds with FBPA coupling cs. purified caspase-1, fluorogenic substrate cleavage. Potency, µM (top dose mostly 57.5 µM), for inactives: top-dose activity change, negative = inhibition, actives largely listed as inhibitors. 60 tested, 20% active
CASP7 inh CRC – confirmation of allosteric or competitive inhibitors of human caspase-7 | Potency, µM (titrated, usually from 57.5 µM), for inactives: top-dose activity change, negative = inhibition, most hits filed as inhibitors | shares compounds with FBPA coupling cs | recombinant caspase-7, fluorogenic substrate cleavage | 60 tested, under 10 active; active means well fitted inhibition curve with a large enough effect in the main read-out, with a control signal flat, not every such curve was filed as active; inconclusive means small, poorly fitted or top-dose-only effect, or a change in a side signal; inactive means no such curve, though single readings can be large or run the other way
Casp7 cysteine – inhibits caspase-7 in cysteine buffer, redox counter-screen; shares compounds with FBPA coupling cs; Potency, µM (highest dose often 57.5 µM), for inactives: at the top dose activity change, negative = inhibition, hits mostly inhibitors; 60 tested, under 10 active; AID 908; caspase-7 enzyme with cysteine, fluorogenic substrate, redox counterscreen
CASP7 redox cat – inhibits caspase-7 in catalase buffer, redox counter-screen; shares compounds with FBPA coupling cs; Caspase-7 Ac-DEVD-AFC fluorescence rate, catalase buffer; Potency, µM (series often up to 57.5 µM), for the others: at the top dose activity, negative = inhibition, usual class: inhibitors; 30 tested, under 10 active
CASP1 redox cys – caspase-1 inhibition with cysteine present | shares compounds with FBPA coupling cs | recombinant caspase-1, fluorogenic substrate, cysteine buffer | Potency, µM (series often up to 57.5 µM), without a hit: at the top dose activity change, negative = inhibition, actives largely listed as inhibitors | 60 tested, under 10 active | AID 929
An asterisk follows results filed as active; i = inactive; ? = inconclusive; · = no result given; ! = not confirmed by another sample; [ ] = another dose, or the depositor's remark. Unless noted, the call rests on the fitted dose curve; in most records, active means well fitted inhibition curve with a large enough effect in the main read-out, with a control signal flat; inconclusive means small, poorly fitted or top-dose-only effect, or a change in a side signal; inactive means no such curve, though single readings can be large or run the other way.

SMILES	Giardia kill	Sfp inh	ELG1 repair inh	FBPA coupling cs	Sfp PPTase conf	others
CN(CCCN1c2ccccc2CCc2ccccc21)CC(=O)c1ccc(Cl)cc1	·	50µM*	·	0	37µM*	Sfp PPTase gel=i
CC1=C(C(=O)Nc2cc(-c3cccc(F)c3)[nH]n2)C2(CCCCC2)OC1=O	18	9%	-3%	-2	·	Casp1 catalase=-2%;Casp1 confirm=-8%;CASP7 inh CRC=-35%;Casp7 cysteine=-38%;CASP7 redox cat=-11%;CASP1 redox cys=3%
CN(Cc1ccccc1)C(=O)CCC1CCN(C(=O)CCC(F)(F)F)CC1	-12	4%	?	2	·
Cc1ccc(NC(=S)NC(=O)c2sc3ccccc3c2Cl)c(C(=O)O)c1	·	16µM*	?	2	53µM*
N#Cc1ccsc1NC(=O)c1ccc(Cl)c([N+](=O)[O-])c1	-27	-3%	?	3	·
C[C@@H](NCCCc1cccc(C(F)(F)F)c1)c1cccc2ccccc12	·	79µM*	·	·	24µM*
CCOC(=O)NNc1nncc2ccccc12	-13	35µM*!	-2%	-2	10%[53.7 µM]	Sfp PPTase gel=?
COc1ccc2c(c1)C(=O)N(c1ccccc1OC)C(=O)C2	16	1%	?	-11	·	Casp1 catalase=?;Casp1 confirm=?;CASP7 inh CRC=-12%;Casp7 cysteine=-7%;CASP7 redox cat=-12%;CASP1 redox cys=?
O=c1c2c3nc4ccccc4nc3n(Cc3ccccc3)c2ncn1Cc1ccco1	-8	2.8µM*	?	-9	5.9µM*
COc1ccc(NC(=O)c2cc(C)nc3ccccc23)cc1S(=O)(=O)N1CCOCC1	-8	·	-1%	·	·
CC(=O)c1cccc(S(=O)(=O)N2CCCC(c3nc(-c4ccc(C)o4)no3)C2)c1 (configuration not stated)	-1	56µM*	?	-2	24µM*
C/C=C/C1=CC(=O)C[C@H](c2ccc(Cl)cc2)C1	4	·	20%	·	·
O=C(CCN1CCCCC1)N1CCc2c([nH]c3ccccc23)C1c1cccnc1 (configuration not stated)	-6	·	·	·	·
O=C(Nc1ccc2c(c1)OCO2)C1CCCN(c2nc3ccccc3s2)C1 (configuration not stated)	-8	-7%	?	-7	·	Casp1 catalase=1%;Casp1 confirm=-9%;CASP7 inh CRC=-7%;Casp7 cysteine=-4%;CASP7 redox cat=-6%;CASP1 redox cys=7%
Cc1ccccc1-c1n[nH]c(=S)n1/N=C/C=C/c1ccco1	-29	-21%	-26%	2	·
CCN(CC)c1ccc(/C=N/NC(=O)C(O)(c2ccccc2)c2ccccc2)o1	·	7.1µM*	-16%	0	12µM*
CCOc1ccnc2c1c(=O)n(Cc1cc(OC)cc(OC)c1)c(=O)n2C	-3	11%	?	13	·
CCc1ccc(CNc2ccc(O)cc2)cc1	3	11µM*	?	-58*	37µM*	Sfp PPTase gel=i;Casp1 confirm=-5%;CASP7 inh CRC=-3%;Casp7 cysteine=-4%;CASP1 redox cys=9%
NC(=O)Cn1c(=O)n(Cc2ccco2)c(=O)c2c3c(sc21)CCCCC3	-8	10µM*	7%	0	19µM*
COc1ccc(NC(C)=O)cc1S(=O)(=O)Nc1ccc(C(=O)N2CCCC2)cc1	15	14%	3%	-6	·
CN(C)CCCSc1nc2ccccc2s1	-7	35µM*	?	0	?
CC/C(=C(\c1ccccc1)c1ccc(OCCN(C)C)cc1)c1ccccc1	-17	50µM*!	·	1	47µM*	Sfp PPTase gel=i
COc1ccc(Br)cc1CNc1ccc(O)cc1	-1	20µM*	?	-63*	?	Sfp PPTase gel=?;Casp1 catalase=1%;Casp1 confirm=-2%;CASP7 inh CRC=-1%;Casp7 cysteine=3%;CASP7 redox cat=-5%;CASP1 redox cys=8%
Cc1cc(NC(=O)CS(=O)(=O)c2cn(Cc3ccc(F)cc3)c3ccccc23)no1	21	7%	?	1	·
O=C(O)CNc1nc(-c2ccccc2)c2cc([N+](=O)[O-])ccc2n1	13	6.3µM*	21%	-26	15µM*	Sfp PPTase gel=?
SMILES	Giardia kill	Sfp inh	ELG1 repair inh	FBPA coupling cs	Sfp PPTase conf	others
Cc1ccc(NC(=S)N2CCC(c3ccc(C)cc3)C2)cc1 (configuration not stated)	-10	32µM*	?	1	37µM*	Sfp PPTase gel=?
O=C(NCc1ccco1)c1csc2c1CCCCC2	-22	9%	27%	2	?	Sfp PPTase gel=i
CC(=O)OC[C@@H]1O[C@@H](O/N=C2/C[C@@H](O)[C@@H](O)[C@@H]3[C@@H]4C(=O)N(C5CCCCC5)C(=O)[C@H]4CC[C@@H]23)[C@H](OC(C)=O)[C@H](OC(C)=O)[C@@H]1OC(C)=O	·	2%	·	2	·
CCOc1cc(CNc2ccc(N(C)C)cc2)cc(Br)c1OCC(=O)NC(C)(C)C	-2	3.5µM*	?	-37*	?	Sfp PPTase gel=?
COc1ccc(C(=O)NC(=S)Nc2ccc(N3CCN(C(C)=O)CC3)cc2)cc1[N+](=O)[O-]	-10	16%	-27%	1	·
COc1ccc(Cn2c(=O)[nH]c3cc(C(=O)N4CCN(Cc5ccccc5)CC4)ccc3c2=O)cc1	-6	2%	?	4	·	Casp1 catalase=-3%;Casp1 confirm=-8%;CASP7 inh CRC=?;Casp7 cysteine=?;CASP7 redox cat=?;CASP1 redox cys=4%
COC(=O)c1c(NC(=O)CCC(=O)O)sc(Cc2ccccc2)c1C	20	7%	-3%	11	·
NC(CO)C(=O)NNCc1ccc(O)c(O)c1O (configuration not stated)	-4	6.3µM*!	6%	-53*!	11µM*
CNC(=O)c1c(N)sc2c1CCCCC2	·	20µM*	4%	-10	21µM*

From PubChem BioAssay
